The panel holds about 79,000 compounds, 15% with a hit somewhere; the sample as a whole holds those more often. Activity calls are given as the source filed them. Cut-off read from the data, not from the text of the source: active = growth inhibition above about 70%; inactive = the rest.

A short description of one assay: NCI Yeast Anticancer Drug Screen. Data for the rad50 strain (AID 155).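 Note: 0% = growth of vehicle-only cultures of the same strain.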 The following applies: S. cerevisiae rad50 strain growth inhibition; at 50.0 µM; hits give high values. In short, it runs like this: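 Growth of the mutant yeast was measured after compound exposure and referenced to vehicle-treated cultures.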
Take `CN=c1ncc2nc(-c3ccccc3)c(-c3ccccc3)n(C)c-2n1`: the growth inhibition is -8.2% (inactive).

As to `O=C(O)/C=C/c1ccccc1Br`, the growth inhibition is 20.8% (inactive).

For `CCCc1cccc[n+]1CC(=O)c1ccccc1`, the growth inhibition is 5.65% (inactive).

For the molecule `CCCCCCCCCCCCCCCCOc1ccccn1`, the growth inhibition is -9.75% (inactive).

Take `Cn1c2c(c3ccccc31)CCN(CCCCN1CCc3c(n(C)c4ccccc34)C1=O)C2`: the growth inhibition was -0.05% (inactive).

As for `CC[C@@H]1CN(C)[C@H]2Cc3c([nH]c4ccccc34)C(=O)C[C@H]1C2C(=O)OC` (stereo not given in full), the growth inhibition is 13.5% (inactive).

Take `O=C(O)c1ccccc1/C=N\N(CCO)C1=NCCN1`: the growth inhibition was 21.4% (inactive).

For the molecule `COC(=O)C1=C(C)C(=O)[C@]23C(CCCC[C@H]12)C(=O)[C@H](C(=O)OC)C3C` (stereo not given in full), the growth inhibition was -19.7% (inactive).

On to `N#CCCSc1nnc(N)s1`, for which the growth inhibition was -7.85% (inactive).

With `CCC1(O)c2ccccc2CCC1C` (stereo not given), the growth inhibition is 12.8% (inactive).

As for `O=S(=O)(c1ccccc1)c1ccccc1Br`, the growth inhibition was 8% (inactive).

For `CC1=NCCN1CCN`, the growth inhibition was 20.6% (inactive).

With `Clc1cc2nnn(C3CCCCO3)c2cc1Cl` (stereo not given), the growth inhibition is 9.75% (inactive).

As to `N#C/C(=N\NC(=O)c1ccccc1Cl)c1ccccc1Cl`, the growth inhibition was 89.5% (active).

Consider `O=C1C2=Cc3ccccc3OC2(O)Oc2ccc(O)cc21` (stereo not given), for which the growth inhibition is 8.5% (inactive).

Regarding `CCc1ccc([OH2+])c(C(=O)[O-])c1.CCc1ccc([OH2+])c(C(=O)[O-])c1.CCc1ccc([OH2+])c(C(=O)[O-])c1.CCc1ccc([OH2+])c(C(=O)[O-])c1.[Cu+2].[Cu+2]`, the growth inhibition is 18.9% (inactive).

Turning to `CCN(c1ccccc1)S(=O)(=O)c1ccc(Oc2ccccc2)c(N)c1`, the growth inhibition was 27.2% (inactive).

Take `COC1OC(COS(=O)(=O)c2ccc(C)cc2)C2OC(C)(C)OC2C1OS(=O)(=O)c1ccc(C)cc1` (stereo not given): the growth inhibition is 54.9% (inactive).

Consider `c1ccc(-c2cc3c4ccccc4ccn3c2)cc1`, for which the growth inhibition is 15.2% (inactive).

For the molecule `NC(=O)N/N=C/c1cccc(O)c1O`, the growth inhibition was 6% (inactive).

As for `N#Cc1cc([N+](=O)[O-])ccc1NC(=O)C(=O)C(C(=O)c1ccc2ccccc2c1)C1OCc2ccccc21` (stereo not given), the growth inhibition was 11.1% (inactive).

Take `CCCCCCCCCCCCCCCCCCC(CO)CO`: the growth inhibition was -22.4% (inactive).

For the molecule `C/C=C/C(=O)NN`, the growth inhibition is 13.3% (inactive).

As for `COc1cc(C(=O)NN(C)C)cc(OC)c1OC`, the growth inhibition is 13.5% (inactive).

In the case of `N#CCCOC(=O)Nc1ccccc1`, the growth inhibition was 21.9% (inactive).

For the molecule `CC1OC(n2ccc3ccc([N+](=O)[O-])cc32)C(O)C(O)C1O` (stereo not given), the growth inhibition was -5.2% (inactive).

For the molecule `COC(=O)NCc1nc2cc3c[nH][nH]c3cc2n1`, the growth inhibition is -8.15% (inactive).

As for `C[S+]1Cc2nc3ccccc3n2C1c1c(F)cccc1F` (stereo not given), the growth inhibition is 4.65% (inactive).

For `C=CC1C(C(=O)Nc2ccccc2)CN1C` (stereo not given), the growth inhibition is 7.1% (inactive).

For the molecule `COc1ccc(CN2CCCN(Cc3ccc(OC)cc3OC)C2c2cc(OC)ccc2OC)c(OC)c1`, the growth inhibition is -0.85% (inactive).

Regarding `CCCCCCCCOC(=O)Nc1cccc2ccccc12`, the growth inhibition is -12.8% (inactive).

In the case of `Nc1nc(O)c(N)c(=O)[nH]1`, the growth inhibition is -18.2% (inactive).

Take `c1ccn2cncc2c1`: the growth inhibition is 17% (inactive).

`Cc1cc(N(CCC#N)CCC#N)ccc1C=Nc1ccc(C(=O)NN2C(=O)/C(=C/c3ccc(N(CCC#N)CCC#N)cc3)N=C2c2cc([N+](=O)[O-])ccc2Cl)cc1`: the growth inhibition is 17.9% (inactive).

As for `CC1(C)N=C(C(N)=O)c2[nH]cnc2N1`, the growth inhibition is -2.55% (inactive).

On to `COc1cc(OC)c(OC)cc1/C=N/N=C(\N)NO`, for which the growth inhibition is -12.3% (inactive).

Take `CC1=CC(C(O)C(C)C)C(C)(Cc2ccc(C)cn2)NC1c1ccccc1` (stereo not given): the growth inhibition was 50.6% (inactive).

In the case of `CCN(CC)Cc1cc(OC)c(OC)c(OC)c1`, the growth inhibition is -8.3% (inactive).

Regarding `Cc1cc(=O)[nH]c(Nc2nc3ccccc3[nH]2)n1`, the growth inhibition was 1.1% (inactive).

Consider `Oc1ccc(-c2csc(NNC3=NC/C(=C/c4ccc5c(c4)OCO5)S3)n2)cc1O`, for which the growth inhibition was 30.9% (inactive).

The next assay in a line: NCI Yeast Anticancer Drug Screen. Data for the mec2-1 strain (AID 157). The following applies: S. cerevisiae mec2-1 strain, at 50.0 µM, hits give high values. In short, it runs like this:
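Using mec2-1 yeast: add compound, measure growth, express inhibition versus vehicle-treated cultures.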
Consider `CN=c1ncc2nc(-c3ccccc3)c(-c3ccccc3)n(C)c-2n1`, for which the growth inhibition is -5.9% (inactive).

In the case of `O=C(O)/C=C/c1ccccc1Br`, the growth inhibition was 3.5% (inactive).

With `CCCc1cccc[n+]1CC(=O)c1ccccc1`, the growth inhibition is 11.1% (inactive).

With `CCCCCCCCCCCCCCCCOc1ccccn1`, the growth inhibition is -20.6% (inactive).

As for `Cn1c2c(c3ccccc31)CCN(CCCCN1CCc3c(n(C)c4ccccc34)C1=O)C2`, the growth inhibition was -24.4% (inactive).

With `CC[C@@H]1CN(C)[C@H]2Cc3c([nH]c4ccccc34)C(=O)C[C@H]1C2C(=O)OC` (stereo not given in full), the growth inhibition is -14.5% (inactive).

With `O=C(O)c1ccccc1/C=N\N(CCO)C1=NCCN1`, the growth inhibition was 13.1% (inactive).

As for `COC(=O)C1=C(C)C(=O)[C@]23C(CCCC[C@H]12)C(=O)[C@H](C(=O)OC)C3C` (stereo not given in full), the growth inhibition was -31.2% (inactive).

`N#CCCSc1nnc(N)s1`: the growth inhibition was -7.9% (inactive).

Take `CCC1(O)c2ccccc2CCC1C` (stereo not given): the growth inhibition is -15.8% (inactive).

In the case of `O=S(=O)(c1ccccc1)c1ccccc1Br`, the growth inhibition was 14.8% (inactive).

`CC1=NCCN1CCN`: the growth inhibition is -17.2% (inactive).

Turning to `Clc1cc2nnn(C3CCCCO3)c2cc1Cl` (stereo not given), the growth inhibition is -3.05% (inactive).

Regarding `N#C/C(=N\NC(=O)c1ccccc1Cl)c1ccccc1Cl`, the growth inhibition is 79.3% (active).

With `O=C1C2=Cc3ccccc3OC2(O)Oc2ccc(O)cc21` (stereo not given), the growth inhibition was 6.75% (inactive).

Regarding `CCc1ccc([OH2+])c(C(=O)[O-])c1.CCc1ccc([OH2+])c(C(=O)[O-])c1.CCc1ccc([OH2+])c(C(=O)[O-])c1.CCc1ccc([OH2+])c(C(=O)[O-])c1.[Cu+2].[Cu+2]`, the growth inhibition was 2.5% (inactive).

Turning to `CCN(c1ccccc1)S(=O)(=O)c1ccc(Oc2ccccc2)c(N)c1`, the growth inhibition is -18.9% (inactive).

As to `COC1OC(COS(=O)(=O)c2ccc(C)cc2)C2OC(C)(C)OC2C1OS(=O)(=O)c1ccc(C)cc1` (stereo not given), the growth inhibition is 16.8% (inactive).

In the case of `c1ccc(-c2cc3c4ccccc4ccn3c2)cc1`, the growth inhibition is 10.2% (inactive).

Regarding `NC(=O)N/N=C/c1cccc(O)c1O`, the growth inhibition is -6.2% (inactive).

As for `N#Cc1cc([N+](=O)[O-])ccc1NC(=O)C(=O)C(C(=O)c1ccc2ccccc2c1)C1OCc2ccccc21` (stereo not given), the growth inhibition is -6.4% (inactive).

For the molecule `CCCCCCCCCCCCCCCCCCC(CO)CO`, the growth inhibition is -20.6% (inactive).

Turning to `C/C=C/C(=O)NN`, the growth inhibition is 7.85% (inactive).

In the case of `COc1cc(C(=O)NN(C)C)cc(OC)c1OC`, the growth inhibition is 0.65% (inactive).

With `N#CCCOC(=O)Nc1ccccc1`, the growth inhibition is 2.4% (inactive).

Regarding `CC1OC(n2ccc3ccc([N+](=O)[O-])cc32)C(O)C(O)C1O` (stereo not given), the growth inhibition is -3.85% (inactive).

With `COC(=O)NCc1nc2cc3c[nH][nH]c3cc2n1`, the growth inhibition is 0.05% (inactive).

Regarding `C[S+]1Cc2nc3ccccc3n2C1c1c(F)cccc1F` (stereo not given), the growth inhibition was -19.2% (inactive).

In the case of `C=CC1C(C(=O)Nc2ccccc2)CN1C` (stereo not given), the growth inhibition was 14.4% (inactive).

Turning to `COc1ccc(CN2CCCN(Cc3ccc(OC)cc3OC)C2c2cc(OC)ccc2OC)c(OC)c1`, the growth inhibition is -0.85% (inactive).

For `CCCCCCCCOC(=O)Nc1cccc2ccccc12`, the growth inhibition is -11.2% (inactive).

Regarding `Nc1nc(O)c(N)c(=O)[nH]1`, the growth inhibition is -16.9% (inactive).

`c1ccn2cncc2c1`: the growth inhibition was 17% (inactive).

As for `Cc1cc(N(CCC#N)CCC#N)ccc1C=Nc1ccc(C(=O)NN2C(=O)/C(=C/c3ccc(N(CCC#N)CCC#N)cc3)N=C2c2cc([N+](=O)[O-])ccc2Cl)cc1`, the growth inhibition is 10.1% (inactive).

`CC1(C)N=C(C(N)=O)c2[nH]cnc2N1`: the growth inhibition was 4.35% (inactive).

With `COc1cc(OC)c(OC)cc1/C=N/N=C(\N)NO`, the growth inhibition is 0.5% (inactive).

On to `CC1=CC(C(O)C(C)C)C(C)(Cc2ccc(C)cn2)NC1c1ccccc1` (stereo not given), for which the growth inhibition is -6.3% (inactive).

`CCN(CC)Cc1cc(OC)c(OC)c(OC)c1`: the growth inhibition is -14.5% (inactive).

Turning to `Cc1cc(=O)[nH]c(Nc2nc3ccccc3[nH]2)n1`, the growth inhibition is -0.75% (inactive).

`Oc1ccc(-c2csc(NNC3=NC/C(=C/c4ccc5c(c4)OCO5)S3)n2)cc1O`: the growth inhibition was -16.9% (inactive).

Source of the values: PubChem BioAssay (NCI).
